Data published in PubChem BioAssay AID1117319 (Southern Research Institute, 2015).
The campaign covered roughly 260,000 compounds. About 1,500 (0.58%) were called active. Roughly 5% stayed inconclusive and do not appear here.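 Rule for the calls: active = inhibition above a set limit at one or more doses, reproduced on every date tested; inconclusive = results disagree between test dates, or hit never tested in dose response; inactive = the rest.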 A selection follows. Results with a measured potency or affinity are listed apart.

Each compound was assayed against Virion infectivity factor (Human immunodeficiency virus type 1 group M subtype B (isolate BH10)) + Virion infectivity factor (Human immunodeficiency virus type 1 group M subtype B (isolate BRU/LAI)) + Virion infectivity factor (Human immunodeficiency virus type 1 group M subtype B (isolate PCV12)) + Virion infectivity factor (Human immunodeficiency virus type 1 group M subtype B (isolate HXB2)) + DNA dC->dU-editing enzyme APOBEC-3G (Homo sapiens) (UniProt P69720+P69721+P69722+P69723+Q9HC16) (assay: inhibitors of Vif binding to APOBEC3G peptide, primary screen, biochemical, TR-FRET, GST-Vif 1-94, biotin-A3G peptide, dose response retest (AID 1117319;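 note: Vif residues 1-94 fused to GST binding biotinylated APOBEC3G peptide 110-148; 0% = full assay without inhibitor and 100% = GST in place of GST-Vif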)). Settings: stronger effect = higher value.

inhibition, inactive:
CC(C(=O)OCC(=O)N(C)C1(C#N)CCCCC1)N1C(=O)c2ccccc2C1=O (stereo not drawn) -0.19%
Fc1ccc(CSc2nnc(-c3ccccn3)o2)cc1 -5.79%
O=C1c2ccccc2CC1Sc1nnc(-c2ccncc2)o1 (stereo not drawn) 8.68%
COc1ccc(N=C2SC(C(=O)Nc3ccc(C(=O)O)cc3)CC(=O)N2Cc2cccs2)cc1 (stereo not drawn) -11.4%
Cc1ccc(C)c(NC(=O)C2CCN(S(=O)(=O)c3ccc4c(c3)NC(=O)CO4)CC2)c1 -1.93%
COc1ccc(C(=O)CSc2nnc(-c3ccco3)n2C)cc1 7.51%
Cc1ccc(C(=O)CSc2nnc(-c3ccco3)n2C)cc1 11.4%
O=C(OC(C(=O)NCc1ccco1)c1ccc(Cl)cc1)c1cccs1 (stereo not drawn) 4.09%
CC(C)(C)NC(=O)C(c1ccc(O)cc1)N(C(=O)CCC(=O)Nc1ccccn1)c1ccc(F)cc1 (stereo not drawn) 16.4%
O=C(Nc1ccc2nsnc2c1)N1CCCCCC1 21.1%
Cc1nc2ccc(NC(=O)N3CCCCC3)cc2nc1C 1.22%
CCOC(=O)C1CCN(C(=O)Nc2ccc3nc(C)c(C)nc3c2)CC1 8.59%
CCOC(=O)C1CCN(C(=O)Nc2ccc3nccnc3c2)CC1 -4.96%
CCn1nnnc1NC(=O)c1cc(Cl)c(OC)c(Cl)c1 0.23%
Cc1noc(C(=O)NCC2CCCO2)c1Cl (stereo not drawn) 2.96%
COc1ccc(-n2nnc3c(SCC(=O)OCc4ccccc4)ncnc32)cc1 0.84%
C=CCNC(=O)O/N=C/c1csc([N+](=O)[O-])c1 -6.03%
CC(C)(C)c1ccc(C(=O)N/N=C/c2ccc(OCCCF)cc2)cc1 -1.58%
CCOc1ccccc1NCN1C(=O)c2ccccc2C1=O -5.06%
CCOc1ccc(NC2=CC(=O)C(=O)c3ccccc32)cc1 3.36%
O=C(NC(=S)Nc1ccccc1O)c1cccnc1 -2.04%
COc1ccc(NC(=O)c2oc3ccccc3c2C)c(OC)c1 3.61%
COc1ccccc1NC(=O)c1oc2ccccc2c1C -8.43%
Cc1nn(-c2cccc(Cl)c2)nc1C(=O)Nc1cccc(C(=O)NC2CC2)c1 -8.35%
O=[N+]([O-])c1ccc(N=Nc2ccc(O)cc2O)cc1 27.8%
O=[N+]([O-])c1cccc(N=Nc2ccc(O)cc2O)c1 5.74%
Oc1ccc(N=Nc2ccc3c(c2)OCCO3)c(O)c1 6.46%
Oc1ccc(N=Nc2ccc(Br)cc2)c(O)c1 -5.68%
Clc1cccc(CSc2nnc(-c3c[nH]c4ccccc34)o2)c1 -5.82%
Cc1ccc(-c2nc(C#N)c(N3CCCCC3)o2)cc1 -10.2%
CC(=O)N1CCc2ccc(NC(=O)c3c(-c4c(Cl)cccc4Cl)noc3C)cc21 -4.69%
O=[N+]([O-])c1ccc2nc(C3CCCCC3)[nH]c2c1 -11.7%
COc1cccc(C(=O)Nc2ccc3nc(N4CCOCC4)cc(C)c3c2)c1 -4.42%
CN(C)/C=C/C(=O)c1ccc(Br)cc1 -1.28%
O=C(NCCO)C1COc2ccccc2O1 (stereo not drawn) -2.17%
O=C(CSc1nnnn1C1CC1)N1CCN(c2ccccc2F)CC1 -1.62%
On1nnc2c3ccccc3c3ccccc3c21 0.98%
O=C(O)C1CCCCN1C(=O)c1ccc(S(=O)(=O)N2CCCCCC2)cc1 (stereo not drawn) -3.6%
COc1ccc2c(c1)CCCC(Br)C2=O (stereo not drawn) 11.8%
COc1cc2c(cc1OC)C(=O)CCC2 -1.94%
O=C(O)c1cccc2c1C(=O)c1ccc(N3CCN(Cc4ccc5c(c4)OCO5)CC3)cc1S2(=O)=O 1.13%
Cc1cccc2cc(CN(CCCO)C(=O)Nc3ccc(Cl)cc3)c(=O)[nH]c12 13.2%
C/C(=N\NC(=O)c1cc(C2CC2)nc2ccccc12)c1ccc(C)s1 5.05%
CC1=CC(=Nc2c(C)n(C)n(-c3ccccc3)c2=O)C=C(C)C1=O 16.9%
CCC(C)C1=CC(=Nc2c(C)n(C)n(-c3ccccc3)c2=O)C=C(C(C)CC)C1=O (stereo not drawn) 9.76%
Cc1c(N=c2c(=O)c3ccccc3c2=O)c(=O)n(-c2ccccc2)n1C 23.7%
Cc1c(N=C2C=CC(=O)c3ccccc32)c(=O)n(-c2ccccc2)n1C 25%
CC(=O)NC1=NN(C(C)=O)C(C)(c2cccs2)S1 (stereo not drawn) 2.86%
Cc1cc(=O)oc2cc(NC(=O)c3ccnn3C)ccc12 -5.65%
Cc1ccc(C)c(Cn2nnc3c(=O)[nH]c(C4CCN(S(=O)(=O)c5ccc(S(=O)(=O)NC6CC6)cc5)CC4)nc32)c1 -11.5%
O=C(CN1CCN(S(=O)(=O)c2ccc(Cl)cc2)CC1)NCc1cccs1 0.29%
O=C(CN1CCN(S(=O)(=O)c2ccc(Cl)s2)CC1)N1CCOCC1 7.26%
CC(C)Nc1nc(-c2ccccc2)nnc1-c1ccccc1 -7.57%
O=C(O)/C=C/C(=O)Nc1ccc(SC(F)(F)C(F)(F)C(F)(F)F)cc1 -1.48%
CCN(CC)CCN1C(=O)c2ccccc2NC1c1ccc(C)cc1 (stereo not drawn) 0.09%
CCN(CC)CCN1C(=O)c2ccccc2NC1c1ccc(F)cc1 (stereo not drawn) 1.63%
CC/C(C)=N/Nc1ccc(S(=O)(=O)N2CCCC2)cc1[N+](=O)[O-] 0.9%
CC1CCN(C(=O)c2ccc(CNc3c(N4CCCC4)c(=O)c3=O)cc2)CC1 5.36%
CC1CCCN(C(=O)c2ccc(CNc3c(N4CCCCC4)c(=O)c3=O)cc2)C1 (stereo not drawn) 4.47%
Cn1c(N)c(C(=O)COC(=O)C2CCCC2)c(=O)n(C)c1=O 0.6%
Cn1c(N)c(C(=O)COC(=O)C2CCC(C(C)(C)C)CC2)c(=O)n(C)c1=O (stereo not drawn) 15.1%
COc1ccc(S(=O)(=O)N2CCC3(CC2)CC(=O)c2ccccc2O3)cc1OC 5.1%
C=CCN1C(=O)S/C(=C\c2ccc(N3CCOCC3)cc2C)C1=O -1.96%
CCN1C(=O)S/C(=C\c2ccc(N3CCOCC3)cc2C)C1=O 15.3%
Cc1cc(=O)oc2c(CN3CCN(C)CC3)c(O)c(Cl)cc12 -0.71%
COc1ccccc1NC(=S)NN1CCN(C)CC1 -0.89%
O=C(Nc1ccc2ccccc2c1)c1cccnc1 -0.18%
Nc1ccc(C(=O)Nc2ccc3nc(-c4cccnc4)[nH]c3c2)cc1 1.2%
CC/C(=N\NC(=O)CSc1ncccn1)c1ccc2c(c1)OCCO2 4.58%
COc1ccc(-n2c(Cc3cc(=O)[nH]c(=O)[nH]3)nnc2SCC(=O)NC2CCCC2)cc1 2.26%
COc1ccc2cc(CN(Cc3ccco3)C(=S)NCC3CCCO3)c(=O)[nH]c2c1 (stereo not drawn) -22.6%
CC(=O)Nc1ccc(S(=O)(=O)N2CCc3ccccc3C2)cc1 21.6%
O=C(O)Cc1ccc(N=Cc2c(O)ccc3ccccc23)cc1 5.87%
NS(=O)(=O)c1ccc(N=Nc2c(O)c(C(=O)O)cc3ccccc23)cc1 24.6%
Cn1cnnc1SCC(=O)Nc1ccccc1C(=O)NC1CCCC1 7.03%
CC(=O)Nc1cccc(C(=O)NCC2(N3CCCCC3)CCCCC2)c1 3.75%
COc1ccc(Oc2ccc(C(F)(F)F)cc2NC(=O)c2ccc(OC)cc2)cc1 -13.5%
O=Cc1cnc(N2CCCCC2)s1 -7.46%
Clc1cccc2sc(N3CCCCC3)nc12 0.64%
CC(=O)c1cnc(N(C)C)s1 -3.71%
CN1CCN(c2ncc(CN3C(=O)c4ccccc4C3=O)s2)CC1 1.36%
Cc1ccccc1N1C(=O)C(Cl)=C(N2CCCCCC2)C1=O 4.9%
CN1CCN(C2=C(Cl)C(=O)N(C3CCCCC3)C2=O)CC1 20.6%
O=C(CN1CCc2ccccc21)NN1CC(=O)N(c2ccccc2)CC1=O 1.28%
CCOC(=O)c1ccc(NCc2ccncc2)cc1 -1.73%
COC(CN1CCc2c(C)nc3c(C#N)cnn3c21)OC 1.49%
CN(C)S(=O)(=O)c1cc(NC(=O)[C@H](Cc2ccccc2)N2C(=O)c3ccccc3C2=O)ccc1Cl 15.5%
NC(=O)c1sc2nc(-c3ccco3)ccc2c1N 25.6%
Nc1c(C(=O)Nc2ccc(Br)cc2)sc2nc(-c3ccco3)ccc12 4.88%
Cc1ccc(-c2nnc(SCc3ccc(C#N)cc3)n2Cc2ccco2)cc1 21.2%
N#Cc1ccc(CSc2nnc(-c3ccccc3)n2Cc2ccco2)cc1 3.24%
COc1cccc(C(=O)OC(C)CN2CCCC2)c1 (stereo not drawn) 2.26%
COc1ccc(CCC(=O)N2CCN(S(=O)(=O)c3ccc4ccccc4c3)CC2)cc1 -2.65%
O=C1c2ccccc2C(O)(c2ccccc2)N1C1CC1 (stereo not drawn) 18.6%
COc1cc(C(=O)OCCN2CCOCC2)ccc1O 6.52%
COc1cc(C(=O)OCCCN2CCOCC2)ccc1O 5.32%
CCNc1nc(SC(C)C(=O)OC)nc(N2CCOCC2)n1 (stereo not drawn) 2.4%
COc1ccc(N2CS(=O)(=O)/C(=C/N(C)C)C2=O)cc1 9.06%
